About 79,000 compounds went through this panel and 15% of them were active in at least one assay; those are over-represented in the sample as a whole. Values without a mark were called inactive. The source made the active and inactive calls. Rule as the data show it: active = growth inhibition above about 70%; inactive = the rest.
Test: NCI Yeast Anticancer Drug Screen. Data for the sgs1 mgt1 strain (AID 161);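 also: 0% = growth of cultures given vehicle only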
Details: S. cerevisiae sgs1 mgt1 strain, at 50.0 µM, active compounds read high
Procedure, shortened: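 This yeast growth screen uses a strain with defined DNA-repair lesions; compound-treated growth is compared with vehicle-treated growth.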

Structure (SMILES)	growth inhibition
O=N[O-].O=N[O-].[Co].[NH-]CC[N-]CCO.[NH-]CC[N-]CCO	17.1%
NC(=O)c1cc([N+](=O)[O-])cc([N+](=O)[O-])c1N(CCCl)CCCl	-15.4%
CC(C)C1NC(C(C)C)N2C(C(C)C)N12 (centres undefined)	-14.3%
Cc1cc(C)c(C(=O)O)c(C)c1.[Hg]	99.7% (active)
CCCCC1(CCC)C(=O)NC(=O)NC1=O	1%

Test: NCI Yeast Anticancer Drug Screen. Data for the cln2 rad14 strain (AID 165);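 also: 0% = growth equal to vehicle treated cultures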
Details: S. cerevisiae cln2 rad14 strain, at 50.0 µM, active compounds read high
Procedure, shortened: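 Relative to vehicle controls, growth inhibition of compound-treated cln2 rad14 yeast was recorded.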

Structure (SMILES)	growth inhibition
[Au].[NH-]CC[NH-].[NH-]CC[NH-]	-7.05%
C1C[OH+]CC[OH+]CC[OH+]CC[OH+]CC[OH+]1.[Cl-].[V]	-10.8%
Clc1ccc(N=P(c2ccccc2)(c2ccccc2)c2ccccc2)cc1.[Cl][Cd][Cl]	75.9% (active)
C=CCOCC1CO1 (centres undefined)	-8.6%
CC1CN1P(=O)(N1CCc2ccccc21)N1CC1C (centres undefined)	-24.7%
CCCCCCCCCCCCCCCCS(=O)(=O)c1ccc(S(=O)(=O)F)cc1NC(=O)C(F)(F)F	24.1%
CC(=O)c1ccc(Br)cc1	8.7%
COc1cccc(N2CCNCC2)c1	4.2%
CCC(N)CBr (centres undefined)	-16.9%
CN(C)C1C(=O)C(C(=O)NP(=O)(NCCCO)N(CCCl)CCCl)=C(O)C2(O)C(=O)C3=C(O)c4c(O)cccc4C(C)(O)C3CC12 (centres undefined)	15.3%
Cc1ccc(C[N+](C)(C)C)cc1	12.1%
NC1=NC(N)=N1	-1.25%
N=c1nc(N)n2c(N)nc(=N)n12	4.05%
O=[N+]([O-])c1cc(Br)c(O)c(Br)c1	-37.4%
O=C1CCC(=O)N1c1ccc([As](=O)(O)O)cc1	-28.1%
O=[N+]([O-])c1ccc(-n2nc3ccc4c(no[n+]4[O-])c3n2)cc1	16.6%
CN1CCN[C@@H]2CCCC[C@@H]21	-7.8%
N#CCC(=O)[O][Sn]([c]1ccccc1)([c]1ccccc1)[c]1ccccc1	97.8% (active)
CCN(CC)/C(=C\Cl)Nc1ccccn1	3.35%
CCCCCCCC(=O)[O-].N.N.N.N.N.[Co+3].[O-][Cl+3]([O-])([O-])[O-]	9.1%

Structure (SMILES)	growth inhibition
CCOP(=O)(CCP(=O)(OCC)OCC)OCC.C[CH2][Sn]([Cl])([Cl])[CH2]C	46%
CC(=O)C1=C(O)C2C3c4c[nH]c5cccc(c45)CC3C(C)(C)N2C1=O (centres undefined)	-12.8%
O=[N+]([O-])/C=C\c1c[nH]c2ccc(OCc3ccccc3)cc12	45.4%
Nc1cccc(SC2CC(=O)N(c3ccc(Cl)cc3C(=O)c3ccccc3)C2=O)c1 (centres undefined)	26.4%
CC(=O)Nc1cccc([As+](C)(C)C)c1	-22.2%
CN(C)C(=O)N(CCCl)N=O	2.55%
CC(C)OP(=O)(NC(=S)c1ccccc1)OC(C)C	11.4%
CC(/C=C/C1OC(=O)C=CC1C)=C\C(C)C/C=C/C(C)=C/C(CO)C(=O)C(C)C(O)C(C)C/C(C)=C/C(=O)O (centres undefined)	62.6%
C=C1OC(OC)CC(N=[N+]=[N-])C1O (centres undefined)	-5.3%
Cc1ccc(Oc2ccc3c(c2)CN(C)CC3)cc1	74.5% (active)
CCCC[S][Sn-]([CH2]CCC)([CH2]CCC)[CH2]CCC	98.5% (active)
CC(Cl)CN(CC(C)Cl)C(=O)Oc1ccc(CC(N)C(=O)O)cc1 (centres undefined)	-20.6%
COC(=O)C1C(O)CC2CCC1[N+]2(C)C (centres undefined)	2.05%
CN(C)CCN1C(=O)CN=C(c2ccccc2Cl)c2cc(Cl)ccc21	2.75%
O=N[O-].O=N[O-].[Co].[NH-]CC[N-]CCO.[NH-]CC[N-]CCO	14.9%
NC(=O)c1cc([N+](=O)[O-])cc([N+](=O)[O-])c1N(CCCl)CCCl	-3.8%
CC(C)C1NC(C(C)C)N2C(C(C)C)N12 (centres undefined)	-24.5%
Cc1cc(C)c(C(=O)O)c(C)c1.[Hg]	99.5% (active)
CCCCC1(CCC)C(=O)NC(=O)NC1=O	13.7%

Source: PubChem BioAssay (NCI)
